In all, about 33,000 sequences were measured (“E-score (-0.5 to 0.5)”: median about -0.036, highest 2% from about 0.37 on). The sample as a whole holds a higher share of the highest values than the screen did.
What follows are sequences tested against T1, Yer064c (UniProt P40041) (assay: PBM E-score (8-mer binding enrichment) (E-score (-0.5 to 0.5)); higher = stronger / more preferred TF binding). Conditions: protein concentration: 200 nM; construct: GST-full length.
T1 sequence: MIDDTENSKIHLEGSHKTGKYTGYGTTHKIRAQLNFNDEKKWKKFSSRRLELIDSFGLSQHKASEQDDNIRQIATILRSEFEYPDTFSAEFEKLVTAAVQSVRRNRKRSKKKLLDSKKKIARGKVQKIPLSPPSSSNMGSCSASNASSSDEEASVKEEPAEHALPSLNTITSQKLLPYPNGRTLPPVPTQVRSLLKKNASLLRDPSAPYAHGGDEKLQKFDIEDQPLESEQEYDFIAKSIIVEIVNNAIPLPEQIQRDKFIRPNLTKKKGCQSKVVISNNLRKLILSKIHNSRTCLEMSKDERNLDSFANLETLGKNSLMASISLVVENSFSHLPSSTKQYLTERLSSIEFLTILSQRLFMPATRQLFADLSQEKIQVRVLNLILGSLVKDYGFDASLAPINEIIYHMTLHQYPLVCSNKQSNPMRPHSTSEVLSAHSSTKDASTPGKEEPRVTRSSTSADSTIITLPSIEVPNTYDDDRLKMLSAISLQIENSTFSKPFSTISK
In short: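 GST-tagged yeast TFs (full-length or DNA-binding domain) were made by PURExpress in vitro transcription/translation and applied at about 100-200 nM to universal all-10-mer Agilent arrays. The arrays were made double-stranded by primer extension, on fresh or once-stripped slides. Bound protein was detected with fluorescent anti-GST, and scans were normalised with masliner. Each ungapped eight-base word, pooled with its reverse complement, received an E-score (modified Wilcoxon-Mann-Whitney statistic) from the Universal PBM Analysis Suite.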

Sequence	PBM E-score
CCCACATA	0.0317
AGGACTCG	0.306
CTATGGAA	0.0704
TCGACCAA	-0.188
AACCGTAC	-0.0826
TACTCTGA	0.156
CATCAGTC	0.321
AGAGGTGC	-0.25
AGCGAGTG	0.0737
ATGATACA	0.246
ACATCTGG	-0.137
TGCGGTAA	0.0977
ATGTCTCC	0.216
AGTCGTCG	0.375
AACTTTGC	-0.113
CAGTGGTC	0.0376
CAGTCAAA	0.254
GAAGAGTA	0.0801
ACGAATCA	0.404
TCAGTCAA	0.348
GACCGGTC	-0.369
AGCGACTG	0.255
AAAAGTCA	0.374
CCGACTCG	0.296
AACTACTA	-0.0232

Sequence	PBM E-score
AGCAAAAC	-0.0941
AGGGGGTC	-0.406
CGTGACTA	0.486
CCTCTGAA	-0.0251
ATGTAGTG	0.0118
AAGACTCC	0.387
CAAGTCAA	0.196
ACCGGAGA	-0.00273
GTAGTCAA	0.445
ACATCGAT	0.00682
GGAACCAA	-0.106
TACAGTGA	0.211
CAATCATC	0.422
AATCCGGG	-0.239
AAGAGTCA	0.489
CGCAATCA	0.302
AGAATCAG	0.325
AGTCGTAG	0.406
AAGTTGTA	-0.0146
AGCGACTC	0.412
CGAGACTA	0.37
GTAGCCAA	-0.0169
GAGGTAAA	0.122
AGTGACCC	-0.0592
CCTCACCC	-0.213

Sequence	PBM E-score
CAAAGTCC	-0.222
AAGACTTA	0.33
GAGCCATA	0.366
ATGCAACC	-0.254
CCACTAAA	-0.0544
ACAATCTC	-0.108
ATGCCAGA	-0.0495
AGCTACCA	0.0223
CCATAAAG	-0.178
GGAGTCCC	0.189
AGAAGTCC	-0.056
CCGAATCA	0.348
ACTGGGAC	0.0246
AGAGAGGG	-0.162
TGATTACA	0.41
GGCCGGGA	-0.134
TGCGTAAA	0.026
ACCCACCC	0.111
GAATCACA	0.439
TAGATGAA	0.00973
CCAGACTC	0.206
ACTTAGTA	0.162
ACTCATAT	0.368
GTAGTAAA	0.107
CATGACTA	0.491

Sequence	PBM E-score
GAAAGTTA	0.137
CATGTCTA	0.205
GGCTAGAA	0.00723
ATTGGATC	-0.0186
ATATCTAA	0.128
ATTGTACA	0.0112
CACTCACA	0.0403
CATTACCC	0.0868
ATTTTGCG	0.00719
GACGACTA	0.415
CTAGTCGA	0.214
ATAGTTGC	0.0257
CGCGACTC	0.438
CCACTCCA	-0.0978
ACTGACTG	0.306
CGTCAGCA	-0.0315
GTAATCAC	0.413
TCAAAGCA	0.0603
ATCGATAG	0.0388
ACTCACGG	0.376
GGACGTCA	-0.0394
AAGTGACC	-0.00564
CCGAAAAA	0.0649
AAGAGTCC	0.303
TAAGTCAA	0.344

Sequence	PBM E-score
AACGCACA	-0.185
AAGACACG	-0.0488
AAGGCTGT	-0.161
GGAGACAA	-0.173
CCGTAGTA	-0.15
GTGACTGA	0.447
CTGCATTC	-0.0186
TAATAGCA	-0.09
GCACTGGC	-0.194
AGTCAGCG	0.453
CACGAGTC	0.39
CCCGGCGG	-0.182
GACTAAGA	0.444
GAGACTGA	0.28
ATAAGTCC	0.161
GAAGAGCC	-0.222
CTGGTTAA	0.162
AAGTAGTA	0.0556
ACTCTTAT	0.241
AGCGGCGA	-0.0237
GCACTGAC	0.131
GACTCCCC	0.405
GACGAGTC	0.408
GAGACTTA	0.24
ATCAATCC	-0.0246

Sequence	PBM E-score
TACTACAA	0.119
CTTGAGTA	0.233
ATCCATCC	0.0305
CCGGCTGA	0.165
ACTCAGAG	0.302
ATATACTC	0.103
TCCCTTCA	0.091
CGGCGATA	0.143
CGATAGAC	0.00233
CATCATAG	0.25
ATTAGTTG	0.118
GACTCCGA	0.417
ATGACTGG	0.409
CTAGAGTA	0.138
CAAGCCGG	-0.108
AGTAAAGG	0.0771
CAATAGTC	0.409
TCGTCGCA	-0.0159
ACTAAGTC	0.376
GACTACAC	0.399
ATGAGTCG	0.474
CTGTAGAC	0.0599
AACTCAGC	0.022
GCTCATTA	-0.044
GGAATCCC	-0.166

Sequence	PBM E-score
AAATCACC	0.328
AGCTGACT	0.458
AGAGACTG	0.0785
TCCCAAGA	0.0948
CCTGAGGC	-0.16
ATGACTCG	0.491
ATAATCCC	-0.227
CACTCAGC	-0.0645
CATTTTGC	-0.0161
TACTTCTA	0.0324
CGTCGCAG	-0.031
CCCTCCAA	-0.12
CACCAACC	-0.0246
CACTCGTA	-0.0316
CTTCATAC	-0.00264
CACTTAGA	0.0684
ATGAATCG	0.355
GCAGACTA	0.309
ACTCACCT	0.338
CCGCCGCA	-0.299
ACTCAACT	0.337
ATCGACAG	-0.109
ACCGGCGG	-0.156
CACTCACG	0.112

— the supplement of paper PMC3334620
